Compounds without any hit were thinned out: in the full panel of roughly 83,000, 20% have a hit.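 Cell lines were cultured in 96-well plates, exposed to a single compound concentration, and assessed for percent growth 48 hours later.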 Values without a mark were called inactive. Activity calls are given as the source filed them. The calls were made as follows: active = growth percent below 10; inactive = the rest.

Our source for the growth values is PubChem BioAssay (NCI).

What all share (assay): NCI-60 one-dose screen, 48 h (100 = growth as untreated, 0 = no growth, -100 = all killed)
Common to all, as to settings: 10 µM unless noted

In assay [1] the test system is MALME-3M melanoma.
Assay [2] concerns MDA-MB-231 breast.
Assay [3] concerns RXF 393 renal.
Assay [4] has as its system SF-268 CNS.
The test system of assay [5] is SF-295 CNS.
Assay [6] relates to SF-539 CNS.
Assay [7] deals with UACC-257 melanoma.
The test system of assay [8] is M14 melanoma.
In assay [9] the test system is HCT-15 colon.
Assay [10] has as its system HT29 colon.
The test system of assay [11] is SNB-75 CNS.
The subject of assay [12] is SNB-19 CNS.
In assay [13] the test system is U251 CNS.
Assay [14] relates to PC-3 prostate.
For assay [15], the system named is SK-MEL-5 melanoma.
Assay [16] relates to UACC-62 melanoma.
In assay [17] the test system is LOX IMVI melanoma.
For assay [18], the system named is SK-MEL-28 melanoma.
The subject of assay [19] is SK-MEL-2 melanoma.

In the case of `Cn1cc(-c2csc(-c3cn(C)c4ncccc34)n2)c2cc(F)cnc21`, the growth was 80.7% in assay [1]; 62.6% in [2]; 82.4% in assay [3]; 95.4% in [4]; 69.5% in assay [5]; 101% in [6]. Also, the growth in assay [7] is 84.1%; in assay [8] it was 62.8%; in assay [9], 61%; in [10], 69.8%; in assay [11] it was 75.2%; in assay [12] it was 83.3%. Moreover, the growth in assay [13] is 82.4%; in assay [14], 65%; in assay [15] it was 60.6%; in assay [16] it was 65.3%; in [17], 72.4%; in assay [18] it was 83.8%. Further, the growth in assay [19] was 98.7%.

`Cc1cc2cn3c4cccnc4[nH]c(=O)c3c2cc1C`: the growth in assay [1] was 80.1%; in assay [2], 40.5%; in [3], 70.6%; in assay [4] it was 73.4%; in assay [5] it was 34.4%; in [6] it was 76.7%. Besides, the growth in [7] was 85.8%; in assay [8] it was 36.4%; in assay [9] it was -37.7% (active); in [10], -76.3% (active); in assay [11], 79.3%; in [12], 56.4%. The growth in [13] is -71.2% (active); in assay [14] it was 67.7%; in assay [15], 44.4%; in assay [16], 61.2%; in assay [17], -68.5% (active); in [18] it was 86.6%. Besides, the growth in [19] is 58.2%.

Consider `O=C(/C=C/c1cccnc1)NCCCCC1CCCN(C(=O)c2ccccc2)C1` (stereo not drawn), for which the growth was 83.7% in [1]; 82.6% in [2]; 109% in assay [3]; 74% in assay [4]; 4.84% (active) in [5]; 28% in assay [6]. Moreover, the growth was 109% in assay [7]; 18.7% in assay [8]; 42% in [9]; 32.8% in assay [10]; 87.7% in assay [11]; 53.3% in assay [12]. Also, the growth was 43.1% in assay [13]; 47.5% in assay [14]; 61.7% in assay [15]; 87.5% in assay [16]; 73.1% in [18]; 15.3% in [19].

As to `CSc1nc2c(c(=O)n1C)C(c1ccccc1)C1=C(N2)/C(=C/c2ccccc2)CCC1` (stereo not drawn), the growth is 70.4% in assay [1]; 53.5% in assay [2]; 36.9% in assay [3]; 62.6% in [4]; 7.45% (active) in assay [5]; 63.4% in assay [6]. For the same molecule, the growth is 52.2% in assay [7]; 65.9% in assay [8]; 58.9% in [9]; 53.7% in [10]; 57.9% in assay [11]; 66.1% in assay [12]. Further, the growth was 48.8% in [13]; 48.1% in [14]; 40% in assay [15]; 58.2% in [16]; 78.7% in assay [18]; 29.5% in [19].

`CCn1c2ccccc2c2ccc(C(C)=O)cc21`: the growth in assay [1] is 113%; in [2], 114%; in assay [3] it was 105%; in [4], 90.8%; in assay [5], 116%; in assay [6] it was 96.5%. The growth in assay [7] was 108%; in assay [8], 105%; in assay [9], 107%; in assay [10], 95.9%; in assay [11], 94.9%; in assay [12] it was 106%. Also, the growth in assay [13] was 101%; in [15], 94.4%; in assay [16] it was 97.9%; in [18], 106%; in [19], 112%.

Regarding `COc1cc(C2NC(c3ccc(Cl)cc3)C(C)C(=NC(=O)c3cnccn3)C2C)cc(OC)c1OC` (stereo not drawn), the growth was 79.8% in assay [1]; 104% in assay [2]; 93.8% in assay [3]; 97.2% in [4]; 106% in assay [5]; 89.8% in [6]. The growth was 120% in assay [7]; 96.9% in assay [8]; 81% in [9]; 67.8% in assay [10]; 90.9% in [11]; 86.7% in assay [12]. In addition, the growth in assay [13] is 77.9%; in assay [14], 88.8%; in [15] it was 82.3%; in assay [16] it was 101%; in [18] it was 110%; in assay [19] it was 97.3%.

Consider `O=C(C(=O)N1CCCCC1)c1ccc(OC2OC(CO)C(O)C(O)C2O)cc1` (stereo not drawn), for which the growth was 101% in [1]; 110% in assay [2]; 104% in [3]; 105% in assay [4]; 125% in assay [5]; 100% in assay [6]. The growth in assay [7] was 106%; in [8] it was 99.1%; in [9] it was 108%; in assay [10] it was 100%; in assay [11], 91.9%; in assay [12], 96.8%. The growth is 96.4% in assay [13]; 97.3% in assay [14]; 105% in assay [15]; 97.9% in assay [16]; 104% in assay [18]; 99.4% in assay [19].

For `O=C(Nc1ccccc1Cl)c1cnc2ccc(C3CCNCC3)cn12`, the growth in assay [1] is 96.2%; in assay [2] it was 61.3%; in assay [3], 36.5%; in assay [4] it was 60.7%; in [5], 70.7%; in [6], 47%. The growth in [7] was 82.5%; in assay [8] it was 72.7%; in assay [9], 46.6%; in assay [10] it was 18%; in assay [11], -6.82% (active); in assay [12], 84.6%. For the same molecule, the growth in [13] was 88.4%; in [14] it was 72.1%; in assay [15], 90.6%; in assay [16] it was 93.6%; in assay [18], 102%; in assay [19] it was 92.4%.

Turning to `Cc1nc2cc(NC(=O)CN3CCN(CCN4C(=O)c5cccc6cccc(c56)C4=O)CC3)ccc2s1`, the growth is 70.6% in assay [1]; 72.2% in assay [2]; 47.8% in [3]; 46.2% in assay [4]; 48.3% in [5]; 59.4% in assay [6]. Moreover, the growth is 76.8% in assay [7]; 89% in assay [8]; 45% in assay [9]; 33.6% in assay [10]; 57.1% in [11]; 44.7% in assay [12]. For the same molecule, the growth is 43.4% in assay [13]; 39.4% in [15]; 62.5% in [16]; 39.9% in assay [17]; 86.4% in assay [18]; 73% in [19].
